± gives the standard deviation of the averaged measurements. In all, about 33,000 sequences were measured (“E-score (dimensionless, -0.5 to 0.5)”: median about -0.049, highest 2% from about 0.37 on). The sample holds the highest values, similar sequences and a random draw of the others, so the mix is not that of the screen.
The sequences below were run on T1, PmTbr T-box DNA-binding domain (GST fusion) (assay: PBM E-score of 8-mer (E-score (dimensionless, -0.5 to 0.5)); Tbr is Tbrain of the sea star Patiria miniata (Pm) or the sea urchin Strongylocentrotus purpuratus (Sp); higher = stronger binding preference). Conditions: the construct has about 5 more residues each side.
T1 sequence: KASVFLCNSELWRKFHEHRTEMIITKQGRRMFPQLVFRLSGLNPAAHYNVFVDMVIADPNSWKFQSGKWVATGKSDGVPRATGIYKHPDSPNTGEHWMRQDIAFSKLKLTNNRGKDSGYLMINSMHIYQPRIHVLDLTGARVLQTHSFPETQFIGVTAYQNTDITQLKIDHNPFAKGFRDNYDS
In short: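 Using the Universal PBM Analysis Suite, every ungapped 8-mer received an enrichment E-score averaged over duplicate arrays. Probe intensities came from double-stranded Universal Agilent oligonucleotide arrays incubated with 200 nM GST-fused Tbr T-box DNA-binding domain in PBS (pH 7.5). That protein was expressed in BL21 E. coli at 20 °C and purified by glutathione affinity chromatography.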
CACTTGGC was tested, and the “PBM E-score of 8-mer” value was 0.236 ± 0.038. With CGAAAGCC the “PBM E-score of 8-mer” value was -0.0801 ± 0.046. CACCCCCC was tested, and the “PBM E-score of 8-mer” value was 0.165 ± 0.06. In the case of CGTGTGTC, the “PBM E-score of 8-mer” value is reported as 0.204 ± 0.018. With AAACCTTA the “PBM E-score of 8-mer” value was -0.0234 ± 0.053. GAAATAGA was tested, and the “PBM E-score of 8-mer” value was -0.125 ± 0.036. In the case of AAGTGATG, the “PBM E-score of 8-mer” value is reported as 0.28 ± 0.0076. With ACCACCAC the “PBM E-score of 8-mer” value was 0.0224 ± 0.049. With AAGAGCGC the “PBM E-score of 8-mer” value was -0.188 ± 0.004. In the case of GGCGATAA, the “PBM E-score of 8-mer” value is reported as 0.276 ± 0.048. GAAGGTGC was tested, and the “PBM E-score of 8-mer” value was 0.439 ± 0.012. In the case of CTGTTAAA, the “PBM E-score of 8-mer” value is reported as 0.23 ± 0.015. In the case of GACCTCGC, the “PBM E-score of 8-mer” value is reported as 0.0974 ± 0.064. In the case of GGGTGCCA, the “PBM E-score of 8-mer” value is reported as 0.426 ± 0.011. CGGTGTGC was tested, and the “PBM E-score of 8-mer” value was 0 ± 0.12. TATAGCAA was tested, and the “PBM E-score of 8-mer” value was -0.0376 ± 0.033. With CCGCCCAA the “PBM E-score of 8-mer” value was -0.101 ± 0.091. GGCGCTAA was tested, and the “PBM E-score of 8-mer” value was 0.426 ± 0.0098. For TAGTGCCA, the “PBM E-score of 8-mer” value was 0.249 ± 0.0097. With GCGACACA the “PBM E-score of 8-mer” value was 0.302 ± 0.022. With ACACCCCA the “PBM E-score of 8-mer” value was 0.382 ± 0.015. CTCACCAA was tested, and the “PBM E-score of 8-mer” value was 0.211 ± 0.042. In the case of GCATATAC, the “PBM E-score of 8-mer” value is reported as -0.081 ± 0.0014. ACGAAACG was tested, and the “PBM E-score of 8-mer” value was 0.16 ± 0.01. For CATGACAA, the “PBM E-score of 8-mer” value was 0.204 ± 0.047. In the case of CACACGTG, the “PBM E-score of 8-mer” value is reported as 0.376 ± 0.019. In the case of CCTTCACA, the “PBM E-score of 8-mer” value is reported as 0.395 ± 0.014. GATGTGAC was tested, and the “PBM E-score of 8-mer” value was 0.308 ± 0.017. With AAGGGGGG the “PBM E-score of 8-mer” value was -0.444 ± 0.023. In the case of GCTTGTAA, the “PBM E-score of 8-mer” value is reported as -0.0775 ± 0.029. GTCCAACA was tested, and the “PBM E-score of 8-mer” value was 0.198 ± 0.045. In the case of GAACTGGA, the “PBM E-score of 8-mer” value is reported as -0.175 ± 0.037. For ATCTTACC, the “PBM E-score of 8-mer” value was -0.327 ± 0.021. With AGGGTGTC the “PBM E-score of 8-mer” value was 0.435 ± 0.014. For ACATCCGG, the “PBM E-score of 8-mer” value was -0.0734 ± 0.061. With AGGTGAGG the “PBM E-score of 8-mer” value was 0.428 ± 0.013. With CTCCCGTA the “PBM E-score of 8-mer” value was -0.1898 ± 0.001. With AGGTGCCC the “PBM E-score of 8-mer” value was 0.0662 ± 0.046. With ATCCAGCA the “PBM E-score of 8-mer” value was -0.175 ± 0.032. GGTTCACA was tested, and the “PBM E-score of 8-mer” value was 0.372 ± 0.0038. In the case of CTGAAACC, the “PBM E-score of 8-mer” value is reported as -0.0317 ± 0.0024. For GAAGTGAA, the “PBM E-score of 8-mer” value was 0.219 ± 0.011. CATTCACC was tested, and the “PBM E-score of 8-mer” value was -0.0785 ± 0.054. TCGTGACA was tested, and the “PBM E-score of 8-mer” value was 0.358 ± 0.017. For ATCCACAG, the “PBM E-score of 8-mer” value was -0.0977 ± 0.018. For TCGATTCA, the “PBM E-score of 8-mer” value was 0.0262 ± 0.015. In the case of CGCTATAA, the “PBM E-score of 8-mer” value is reported as 0.164 ± 0.045. With GAGTGTCA the “PBM E-score of 8-mer” value was 0.436 ± 0.0041. With CACACCTG the “PBM E-score of 8-mer” value was 0.478 ± 0.0049. For CGCACTTA, the “PBM E-score of 8-mer” value was 0.293 ± 0.022. In the case of GCGCGATA, the “PBM E-score of 8-mer” value is reported as 0.337 ± 0.011. ATTCACGA was tested, and the “PBM E-score of 8-mer” value was 0.29 ± 0.0094. For GCATGTAA, the “PBM E-score of 8-mer” value was -0.124 ± 0.0041. For ATCACCCC, the “PBM E-score of 8-mer” value was 0.289 ± 0.028. With AAGCGTGT the “PBM E-score of 8-mer” value was 0.235 ± 0.017. With GGTTGTCA the “PBM E-score of 8-mer” value was 0.342 ± 0.0085. AAGTGTCT was tested, and the “PBM E-score of 8-mer” value was 0.329 ± 0.022. For CACCTTCA, the “PBM E-score of 8-mer” value was 0.436 ± 0.0071. With CGGGCAAG the “PBM E-score of 8-mer” value was -0.0794 ± 0.036. In the case of AGCTAACG, the “PBM E-score of 8-mer” value is reported as 0.157 ± 0.031. With GCACAACA the “PBM E-score of 8-mer” value was 0.17 ± 0.013. AACACCCC was tested, and the “PBM E-score of 8-mer” value was 0.433 ± 0.0072. In the case of CTTCACGC, the “PBM E-score of 8-mer” value is reported as 0.356 ± 0.04. In the case of CTGAGAAC, the “PBM E-score of 8-mer” value is reported as -0.052 ± 0.016. CATCGCGC was tested, and the “PBM E-score of 8-mer” value was 0.262 ± 0.0094. In the case of ATAACACA, the “PBM E-score of 8-mer” value is reported as 0.3597 ± 0.0034. ATGCTCGG was tested, and the “PBM E-score of 8-mer” value was 0.00834 ± 0.022. For GAGGTGGC, the “PBM E-score of 8-mer” value was 0.372 ± 0.036. GTCCAGGA was tested, and the “PBM E-score of 8-mer” value was -0.195 ± 0.049. In the case of GATAACAC, the “PBM E-score of 8-mer” value is reported as 0.4169 ± 0.0014. In the case of CACAACAG, the “PBM E-score of 8-mer” value is reported as 0.161 ± 0.033. In the case of CGATCTAG, the “PBM E-score of 8-mer” value is reported as 0.025 ± 0.0082. In the case of ACCTCACC, the “PBM E-score of 8-mer” value is reported as 0.261 ± 0.028. In the case of CACTAGGG, the “PBM E-score of 8-mer” value is reported as -0.15 ± 0.031. For GTCACAGA, the “PBM E-score of 8-mer” value was 0.0466 ± 0.051. ATCACCGG was tested, and the “PBM E-score of 8-mer” value was -0.319 ± 0.02. In the case of CCCACGCC, the “PBM E-score of 8-mer” value is reported as 0.08239 ± 0.00072. In the case of CAGATGAC, the “PBM E-score of 8-mer” value is reported as -0.0423 ± 0.069. CTGGTGTC was tested, and the “PBM E-score of 8-mer” value was 0.341 ± 0.023. With ATCACCAT the “PBM E-score of 8-mer” value was 0.155 ± 0.014. For ACTACCTC, the “PBM E-score of 8-mer” value was -0.248 ± 0.022. In the case of ACGTGCCG, the “PBM E-score of 8-mer” value is reported as 0.221 ± 0.02. With TTGGGAAA the “PBM E-score of 8-mer” value was -0.102 ± 0.057. For ACGCGCGC, the “PBM E-score of 8-mer” value was 0.157 ± 0.033. CTGTTATA was tested, and the “PBM E-score of 8-mer” value was 0.184 ± 0.016. For AGGTGTAA, the “PBM E-score of 8-mer” value was 0.47639 ± 0.00041. With AGCGTGTC the “PBM E-score of 8-mer” value was 0.174 ± 0.034. In the case of GGAAACCA, the “PBM E-score of 8-mer” value is reported as -0.1389 ± 0.00081. With CATCTGCC the “PBM E-score of 8-mer” value was -0.176 ± 0.007. For GACACCAA, the “PBM E-score of 8-mer” value was 0.345 ± 0.0047. In the case of GCACCTCC, the “PBM E-score of 8-mer” value is reported as 0.4324 ± 0.002. In the case of TCTTGTCA, the “PBM E-score of 8-mer” value is reported as 0.207 ± 0.023. For GTAGGTGA, the “PBM E-score of 8-mer” value was 0.397 ± 0.02. In the case of GAGTGCGA, the “PBM E-score of 8-mer” value is reported as 0.4088 ± 0.00055. With AGGTGTCC the “PBM E-score of 8-mer” value was 0.45 ± 0.0092. In the case of AGTGTTAA, the “PBM E-score of 8-mer” value is reported as 0.433 ± 0.017. For ACACGTCT, the “PBM E-score of 8-mer” value was 0.355 ± 0.021. With TAGTGCAA the “PBM E-score of 8-mer” value was 0.267 ± 0.055. For GCGTCACA, the “PBM E-score of 8-mer” value was 0.307 ± 0.014. For AGCAACAA, the “PBM E-score of 8-mer” value was 0.0934 ± 0.021. GTGTAGAA was tested, and the “PBM E-score of 8-mer” value was 0.164 ± 0.051. In the case of GGGCGCAA, the “PBM E-score of 8-mer” value is reported as 0.0355 ± 0.036. CGACACCA was tested, and the “PBM E-score of 8-mer” value was 0.414 ± 0.01. For AGTGAGAT, the “PBM E-score of 8-mer” value was 0.287 ± 0.016. ACAGATGA was tested, and the “PBM E-score of 8-mer” value was 0.00068 ± 0.05. CACACCAC was tested, and the “PBM E-score of 8-mer” value was 0.406 ± 0.012. In the case of TACACCCA, the “PBM E-score of 8-mer” value is reported as 0.129 ± 0.046. With AAGTGCGT the “PBM E-score of 8-mer” value was 0.149 ± 0.039. For CAGGTGAG, the “PBM E-score of 8-mer” value was 0.422 ± 0.007. With GCACGTGC the “PBM E-score of 8-mer” value was 0.2695 ± 0.0011.
